GLP-1R inv ag – acts as inverse agonist at human GLP-1 receptor; actives 1.6% (n = 410,000); Potency, µM (titrated, usually from 38.3 µM), without a hit: at the highest dose activity change, negative = inhibition, actives largely listed as inhibitors; P43220; HEK293 GLP-1R CRE-luciferase, luminescence, 24 h; GLP-1R form is constitutively active; also: potency is read from the fitted curve at half-maximal effect; % is scaled to controls: 0 for no effect and ±100 for the full control effect; nearly all actives have a fitted effect of over 55% in size
Target sequence (P43220 whole entry, looked up): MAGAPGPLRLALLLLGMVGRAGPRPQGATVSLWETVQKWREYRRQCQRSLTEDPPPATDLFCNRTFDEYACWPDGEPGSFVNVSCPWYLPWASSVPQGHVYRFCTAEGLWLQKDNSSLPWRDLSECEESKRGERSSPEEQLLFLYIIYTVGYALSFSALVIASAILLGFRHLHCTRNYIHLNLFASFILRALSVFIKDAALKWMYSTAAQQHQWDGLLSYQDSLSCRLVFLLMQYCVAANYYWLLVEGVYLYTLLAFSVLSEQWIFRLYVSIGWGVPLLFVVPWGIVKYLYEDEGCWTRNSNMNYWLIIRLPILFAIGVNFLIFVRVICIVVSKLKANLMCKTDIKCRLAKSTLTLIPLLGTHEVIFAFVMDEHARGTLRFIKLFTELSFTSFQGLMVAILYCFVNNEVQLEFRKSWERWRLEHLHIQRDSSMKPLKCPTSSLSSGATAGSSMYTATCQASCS
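Inverse agonists were sought by their lowering of basal cAMP reporter luciferase output in HEK293 cells stably carrying constitutively active human GLP-1R, after 24 h compound treatment.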
CCT chaperon mod – changes cytosolic chaperonin activity; purified chaperonin ATPase assay, HTRF ADP detection, 30 min; activity change, % (no concentration beside the values), hits read low; actives 0.3% (n = 360,000); in the data active = activity change below about -30%; also: % is scaled to controls: 0 for no effect and ±100 for the full control effect
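First, chaperonin was dispensed at 40 nM or 20 nM final depending on batch activity. Next, compounds were pinned at 76 uM and ATP added at 10 uM. After 30 min at 37 °C, ADP detection reagents ran 30 min at ambient temperature.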
GLP1R cytotox – cytotoxic in the GLP-1 receptor inverse agonist counter-screen. HEK293 cAMP-luciferase reporter cells, luminescence, 24 h. Potency, µM (series often up to 38.3 µM), for inactives: at the highest dose activity change, negative = inhibition, actives largely listed as inhibitors. actives 0.13% (n = 410,000);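 also: loss of luciferase light is scored as toxicity; potency is read from the fitted curve at half-maximal effect; % is scaled to controls: 0 for no effect and ±100 for the full control effect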
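1536-well qHTS counterscreen of the MLSMR; 200 cells/uL, 12 h pre-incubation, 23 nL cpd, 24 h at 37 deg C 5% CO2, luciferase detection reagent, 12 min RT, luminescence. Inhibition = undesired.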
MmCpn inh – M. maripaludis TRiC chaperonin inhibition; purified Mm-Cpn ATPase, ADP Transcreener TR-FRET; Potency, µM (highest dose often 76.9 µM), without a hit: top-dose activity, negative = inhibition, hits mostly inhibitors; actives 0.031% (n = 330,000); also: potency is read from the fitted curve at half-maximal effect; % is scaled to controls: 0 for no effect and ±100 for the full control effect; nearly all actives have a fitted effect of over 80% in size
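ATPase turnover read by TR-FRET ADP competition (Eu cryptate antibody/ADP-d2, 665/590 nm): 10uM ATP final, 25nM Mm-CPN final, 30 min 37degC after 10-min compound preincubation, pH 7.4 Tris/KCl/MgCl2/DTT buffer.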
uPA surface inh – cell surface uPA generation inhibition | cell surface uPA generation assay, qHTS | Potency, µM (titrated, usually from 38.3 µM), inactives show top-dose activity change, negative = inhibition, usual class: inhibitors | actives 0.31% (n = 330,000) | AID 540303; active = well fitted inhibition curve with a large enough effect; inconclusive = small, poorly fitted or top-dose-only effect; inactive = no such curve, though single readings can be large or run the other way; tested in mouse RAW 264.7 cells; also: potency is read from the fitted curve at half-maximal effect; % is scaled to controls: 0 for no effect and ±100 for the full control effect; nearly all actives have a fitted effect of over 55% in size
GLP-1R agonist – GLP-1 receptor (human) agonism; HEK293 GLP-1R CRE-luciferase, luminescence, 4-6 h; cells express a hypersensitive GLP-1R form; Potency, µM (series often up to 45.6 µM), without a hit: at the top dose activation, hits mostly activators; actives 0.007% (n = 380,000); AID 624172; P43220; also: potency is read from the fitted curve at half-maximal effect; % of control where 0% means no effect
Active calls of the source: *. In the library only some 2.2% were active in any assay of this set; here they are far more common. Unless noted, calls follow the shape of the dose curve; as a rule, active = well fitted curve in the direction sought with a large enough effect; inconclusive = small, poorly fitted or top-dose-only effect, or another doubt; inactive = no such curve, though single readings can be large; an effect the other way counts as inactive or inconclusive.

`CCc1ccc(N=C2NC(=O)CC(C(=O)Nc3ccc(OC)cc3)S2)cc1` (centres undefined) gave GLP-1R inv ag -7% and GLP1R cytotox -9%.
CC(=O)SC[C@@H](C)C(=O)N1CCC[C@H]1C(=O)N[C@@H](Cc1ccccc1)C(=O)O was read as GLP-1R agonist 4%.
`O=c1c2cccnc2n(Cc2ccccc2F)c(=O)n1Cc1ccc(F)cc1` gave GLP-1R inv ag inconclusive and GLP1R cytotox 3%.
For CCN1CCCC1CNS(=O)(=O)c1c(C)cc(C)cc1C (centres undefined) the results were GLP-1R inv ag -65%, CCT chaperon mod -6, GLP1R cytotox 4.5µM*, MmCpn inh 1%, uPA surface inh -9% and GLP-1R agonist 1%.
O=C(NCC(c1cccnc1)N1CCN(Cc2ccccc2)CC1)C(=O)Nc1cccc(F)c1 (centres undefined) was read as GLP-1R inv ag 9% and GLP1R cytotox 0%.
For CCOC(=O)CSc1nc2c(cnn2-c2ccc(F)cc2)c(=O)[nH]1 the results were GLP-1R inv ag 6%, CCT chaperon mod 0, GLP1R cytotox -12%, MmCpn inh 1%, uPA surface inh 0% and GLP-1R agonist 13%.
S=c1[nH]nc(-c2ccc3ccccc3n2)n1-c1ccccc1 was read as GLP-1R inv ag -29%, CCT chaperon mod -69*, GLP1R cytotox -3%, MmCpn inh -7%, uPA surface inh -2% and GLP-1R agonist 5%.
For Cc1ccc(C(=O)N2c3ccccc3N(Cc3ccccc3)C(=O)C2(C)C)cc1 the results were GLP-1R inv ag 11µM*, CCT chaperon mod 0, GLP1R cytotox 26%, MmCpn inh -1%, uPA surface inh -28% and GLP-1R agonist 0%.
`CSc1cccc(Nc2cc(C(=O)NCCc3ccc(Cl)cc3)c3ccccc3n2)c1` gave GLP-1R inv ag 5µM*, GLP1R cytotox 4% and GLP-1R agonist -15%.
Cc1cccc(C)c1OCC(=O)N/N=C/c1cccnc1 was read as GLP-1R inv ag -29%, CCT chaperon mod -3, GLP1R cytotox 13µM*, MmCpn inh 0%, uPA surface inh 0% and GLP-1R agonist 10%.
Screening CCOC(=O)c1ccc(NC(=O)c2c(NCc3cc(OC)c(OC)cc3OC)sc3c2CCCC3)cc1 returned GLP-1R inv ag -22% and GLP1R cytotox -14%.
For O=S(=O)(O)OCC1OC(COS(=O)(=O)O)(C2(OS(=O)(=O)O)OC(CO)C(OS(=O)(=O)O)C(OS(=O)(=O)O)C2OS(=O)(=O)O)C(OS(=O)(=O)O)C1OS(=O)(=O)O (centres undefined) the results were GLP-1R agonist 15%.
`OCCC1CN(Cc2nc(-c3ccccc3)cs2)CCN1CCc1ccccc1` (centres undefined) gave GLP-1R inv ag 10µM*, CCT chaperon mod -1, GLP1R cytotox -29%, MmCpn inh -2%, uPA surface inh 8% and GLP-1R agonist 9%.
`COc1ccc(OC)c(NC(=O)NNC(=O)CCCOc2ccc(Cl)cc2C)c1` gave GLP-1R inv ag 10µM*, CCT chaperon mod -2, GLP1R cytotox 5%, MmCpn inh -3%, uPA surface inh 2% and GLP-1R agonist 5%.
`CCOc1cc2c(cc1OCC)C(c1c(F)cccc1Cl)CC(=O)N2` (centres undefined) gave GLP-1R inv ag -3%, GLP1R cytotox 5% and GLP-1R agonist 1%.
For Nc1nn(-c2ccccc2)c(N)c1N=Nc1ccccc1 the results were GLP-1R inv ag inconclusive, CCT chaperon mod -1, GLP1R cytotox inconclusive, MmCpn inh -3%, uPA surface inh 5µM* and GLP-1R agonist 9%.
For O=C(CCCN1C(=O)c2cccc3cccc(c23)C1=O)OCC(=O)N1CCCCC1 the results were GLP-1R inv ag 24%, CCT chaperon mod 1, GLP1R cytotox -19% and GLP-1R agonist -6%.
Screening O=C(/C=C/c1ccc2c(c1)OCO2)Nc1cccnc1 returned GLP-1R inv ag 10µM*, CCT chaperon mod -2, GLP1R cytotox -15%, MmCpn inh 1%, uPA surface inh inconclusive and GLP-1R agonist -8%.
`CC(C)NC(=O)Cc1csc2nc(-c3ccccc3)cn12` gave GLP-1R inv ag 7% and GLP1R cytotox 1%.
For Cc1cc(C)c(NC(=O)C2CCN(c3nnc(C)c4c(C)n(-c5ccccc5)nc34)CC2)c(C)c1 the results were GLP-1R inv ag 16% and GLP1R cytotox 1%.
Screening O=C(CN1C(=O)CCc2cc(S(=O)(=O)N3CCOCC3)ccc21)NCc1ccccc1Cl returned GLP-1R inv ag 3% and GLP1R cytotox -5%.
Oc1c(C(c2ccccc2Cl)N2CCCC2)sc2nc(-c3ccco3)nn12 (centres undefined) was read as GLP-1R inv ag -27% and GLP1R cytotox -16%.
`CCOc1ccc(CCNC(=O)c2nn(C)c3c2CSc2ccc(C)cc2-3)cc1OCC` gave GLP-1R inv ag 10µM* and GLP1R cytotox 19%.
`CCCCC1C(=O)NN(c2ccccc2)C1=O` (centres undefined) gave GLP-1R inv ag 1.8µM*, CCT chaperon mod -1, GLP1R cytotox -15%, uPA surface inh 3% and GLP-1R agonist 5%.
For COc1ccc(-c2ccc(NC(=O)c3ccco3)cc2)nn1 the results were GLP-1R inv ag 7.1µM*, CCT chaperon mod 0, GLP1R cytotox 17%, MmCpn inh -4%, uPA surface inh -16% and GLP-1R agonist -1%.
Screening CC(C)(C)c1csc(NC(=O)c2ccc(Br)o2)n1 returned GLP-1R inv ag 10µM*, CCT chaperon mod -2, GLP1R cytotox 0%, MmCpn inh -1%, uPA surface inh -17% and GLP-1R agonist 1%.
For O=C(NCc1ccccc1)c1cc(-c2cccc(O)c2)on1 the results were GLP-1R inv ag 24%, CCT chaperon mod 0, GLP1R cytotox -3%, MmCpn inh 4%, uPA surface inh 2.8µM* and GLP-1R agonist 4%.
`Cc1cc2nc3ccc(N(C)C)cc3nc2cc1N` gave GLP-1R inv ag inconclusive, CCT chaperon mod -40*, GLP1R cytotox -10%, uPA surface inh inconclusive and GLP-1R agonist -3%.
